Assay results taken from the supplement of paper PMC7726561.
Over roughly 1,100 sequences, “thermal melting temperature (Tm) of peptide-HLA complex” has its median near 58; the lowest 2% begin near 42. The sample as a whole holds a higher share of the lowest values than the screen did.

The sequences below were run against HLA-A*02:01 (assay: thermal melting temperature (Tm) of peptide-HLA complex; higher = more thermostable pHLA complex). Conditions: C1R-A*02:01.
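Further: lysates heated 10 min at 37–73 °C, complexes pulled down with pan-HLA I antibody, peptide signal by DIA-MS relative to 37 °C, Tm where half the complex is unfolded.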

Sequence	thermal melting temperature [°C]
FMQHDVQEL	41.6
YLKDLIEEV	62.8
ALGPGVPHI	58
YLPDIIKDQKA	55.4
VVWGTVIRV	58.5
MTDPIRILV	41.9
KLLDIPGLEV	61.3
VLGPKIEAV	55.5
KLQDQIFNL	56
LLPSEGIVHL	41.3
RLGGIPVGV	55.9
SLDAKEIYL	50.5
FLEPVNPRL	55.3
TTLEQPPSV	50.3
YPSEFATYL	56.5
TLDEYTTRV	52.2
VLLESEQFL	56.7
RQIEYYFSV	61.3

Sequence	thermal melting temperature [°C]
SLDTQPKKV	40.4
KLMNVDPDSV	53.8
SLDPHAQVAV	48.9
SLLQTLYKV	63.6
QLLPSIPQL	53.7
ALANGVSRI	55.8
ILSGVIRSV	56.6
MLDDRAYLV	61.5
VLADALKSI	58.9
ALSKEGIVAL	59.5
IAPPVPLKA	53
RLDEAFDFV	57
FILANEHNV	40.8
ALLKDSIVQL	40.9
FMFDEKLVTV	58.5
TLFPGKVHSL	55.8
KLMDPGSLPPL	57.3
IIMLEALERV	46.6
